# Most compounds without a hit are left out; they make up all but 1.3% or so of the library.
# S1P2 agonist: S1P2 (human) receptor agonism. O95136. S1P2-expressing cell line, agonist reporter read-out. activation, % at 4.5 µM. actives 0.46% (n = 97,000). AID 729; in the data active = activation above about 16%;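 also: 0% = vehicle low control and 100% = maximal reference agonist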
# Target sequence (O95136 whole entry, looked up): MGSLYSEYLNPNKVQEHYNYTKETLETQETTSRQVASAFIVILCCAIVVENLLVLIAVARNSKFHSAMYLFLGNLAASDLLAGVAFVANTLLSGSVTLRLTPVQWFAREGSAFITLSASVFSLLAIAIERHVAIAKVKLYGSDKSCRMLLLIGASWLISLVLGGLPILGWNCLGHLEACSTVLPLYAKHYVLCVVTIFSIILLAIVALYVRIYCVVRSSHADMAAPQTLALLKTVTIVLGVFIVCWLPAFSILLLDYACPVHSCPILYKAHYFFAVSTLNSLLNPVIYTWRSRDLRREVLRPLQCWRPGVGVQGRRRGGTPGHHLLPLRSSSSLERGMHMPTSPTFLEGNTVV
# GALR2 ag: agonists of human galanin receptor 2 (GALR2). O43603. GALR2-expressing cells, agonist activation read-out. activation, % (concentration not given with the values). actives 0.48% (n = 140,000). AID 803; in the data active = activation above about 5%, passing the limit was not always enough;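 also: 0% = vehicle buffer wells and 100% = reference agonist at full effect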
# S1P2 antag: antagonists of human S1P2 receptor; O95136; cell-based S1P2 antagonist assay, inhibition at 5 uM; inhibition, % at 5 µM; actives 0.21% (n = 97,000); AID 736; in the data active = inhibition above about 45%;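 also: CRE beta-lactamase reporter cells expressing human S1P2 stimulated with S1P; 0% = agonist at EC80 alone and 100% = agonist plus reference antagonist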
# Phagocyt inh: inhibitors of macrophage phagocytosis. J774A.1 macrophage IgG-bead phagocytosis, imaging. inhibition, % at 5 µM. actives 0.07% (n = 110,000). AID 1029;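 active = inhibition above the mean of the plate negative controls plus 5 SD, cut at about 13% in these data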;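 also: phagocytic index as fraction of beads internalized from green versus red external bead signal; plate controls were DMSO negative control for no effect and cytochalasin-D positive control for full effect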
# Calb biofilm kill: kills Candida albicans biofilms; AID 834; actives 0.14% (n = 85,000); inhibition, % at 6 µM; C. albicans biofilm + clotrimazole, Alamar Blue;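 active = inhibition above 20%; inactive = inhibition below 20%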;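 also: preformed 24 hr biofilms exposed to compound for 48 hr; 0% = biofilm without compound and 100% = blank killed by clotrimazole plus chlorhexidine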
# GALR2 antag: blocks the human galanin receptor 2 | O43603 | GALR2-expressing cells, antagonist mode | inhibition, % at 4 µM | actives 0.39% (n = 140,000) | AID 828;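 also: cells stimulated with galanin 1-16 at roughly its EC80; 0% = agonist challenge control and 100% = basal control without agonist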
# GALR2 ant conf: GALR2 (human) antagonism confirmed; GALR2-expressing cells, antagonist mode, inhibition; AID 866; actives 60% (n = 480); inhibition, % at 4 µM; shares compounds with GALR2 antag;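 also: cells stimulated with galanin at about its EC80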
# BLA inh counter: counter-screen for GALR2 antagonists: beta-lactamase reporter inhibitors; shares compounds with GALR2 antag; CHO NFAT-BLA reporter, beta-lactamase FRET, thapsigargin-stimulated; inhibition, % at 4.2 µM; actives 36% (n = 480); AID 867;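 active = inhibition above the mean inhibition across tested compounds plus 3 SD, cut at about 27% in these data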;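 also: 0% = 500 nM thapsigargin stimulated wells and 100% = unstimulated BSA only wells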
# Starred values were filed as active, the others as inactive; · = no result shown; ! = not active in a repeat. Rule as the data show it, unless noted: active = inhibition above about 27%; inactive = the rest.
SMILES,S1P2 agonist,GALR2 ag,S1P2 antag,Phagocyt inh,Calb biofilm kill,GALR2 antag,GALR2 ant conf,BLA inh counter
CCC(C)NC(=O)c1c(N)n(CC2CCCO2)c2nc3ccccc3nc12 (stereo unspecified),·,3,·,0,-3,4,·,·
CCC(C)NC(=O)c1c(N)n(Cc2ccc3c(c2)OCO3)c2nc3ccccc3nc12 (stereo unspecified),140*,84*,-169,1,·,-12,·,·
Cc1cccc(N2CCc3c2nc2ccccc2c3N)c1,-7,-3,24,0,1,31*!,36*,11
CC(C)CCNC(=O)c1c(N)n(CC2CCCO2)c2nc3ccccc3nc12 (stereo unspecified),40*,32*,-62,0,·,-11,·,·
Nc1c(C(=O)NCCc2ccccc2)c2nc3ccccc3nc2n1CCN1CCOCC1,31*,25*,-28,0,12,-12,·,·
C[C@H]1CCCC(=O)CCCCCc2cc(O)cc(O)c2C(=O)O1,·,0,·,·,3,12,·,·
CN1C2CCC1/C(=C/c1ccccn1)C(=O)/C2=C\c1ccccn1,·,-3,·,11,·,102*,102*,105*
COC(=O)C(O)(c1ccc2c(c1)CCCN2)C(F)(F)F (stereo unspecified),·,-1,·,-1,7,2,·,·
CCCCn1c(N)c(C(=O)NCCN2CCOCC2)c2nc3ccccc3nc21,2,3,-17,0,8,-4,·,·
CC(=O)OC1(c2ccccc2)CC(C(C)(C)C)CN(C(C)(C)C)C1 (stereo unspecified),·,0,·,4,·,-5,·,·

# Source: PubChem (several laboratories)
